Only some compounds are listed: those with a hit (about 21% of all), similar ones and a draw of the others.
Pf growth 48h = P. falciparum growth inhibition at 48 hours (one generation) | P. falciparum luciferase growth in erythrocytes, 48 h | Potency, µM (highest dose often 28.7 µM), actives largely listed as inhibitors | hit rate 5.9% among 310,000; active = well fitted inhibition curve with a large enough effect; inconclusive = small, poorly fitted or top-dose-only effect, or another doubt; inactive = no such curve, though single readings can be large or run the other way
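Here the parasites carry a stable luciferase gene and grow inside erythrocytes in Albumax-based RPMI medium with compound for one erythrocytic cycle. Activity is scored as loss of luminescent signal.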
NS1 inh = blocks influenza NS1 protein function; hit rate 0.4% among 270,000; Potency, µM (series often up to 46.1 µM); also: actives are rising curves; nearly all actives have a fitted effect of over 50% in size
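A cell-based growth assay was used: compounds that relieve NS1-induced slow growth of budding yeast raise OD600. Assay medium was yeast nitrogen base with ammonium sulphate and -URA supplement, pH 6.0, with 2% galactose.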
Pf growth 96h = inhibits malaria parasite growth, 96 h; Potency, µM (top dose mostly 28.7 µM), hits mostly inhibitors; P. falciparum luciferase reporter growth, 96 h; hit rate 6.9% among 320,000; active = well fitted inhibition curve with a large enough effect; inconclusive = small, poorly fitted or top-dose-only effect, or another doubt; inactive = no such curve, though single readings can be large or run the other way
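Two parasite generations (96 h, 37 C, 5% CO2) of compound exposure in infected erythrocytes (0.05% parasitemia, 2% hematocrit). Luciferase-reporter P. falciparum; decreased luminescence indicates inhibited growth, aimed at apicoplast-acting delayed death.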
Cycloheximide cs = counter-screen hit for Shiga toxin inhibitors, cycloheximide; hit rate 12% among 300,000; max response, %; cell reporter, cycloheximide protein synthesis inhibition counterscreen; AID 2314; in the data active = max response mostly above about 13%, no sharp cut-off; inactive = mostly below about 14%; also: read at 38.3 µM for the half of the compounds with a filed dose
Shiga toxin inh = blocks Shiga toxin action in Vero cells; Vero cells, Shiga toxin protein synthesis inhibition reporter; inhibition, % at 38.7 µM; hit rate 9.2% among 290,000; AID 2315; in the data active = inhibition mostly above about 28%, no sharp cut-off; inactive = mostly below about 43%
SARS PLP yeast = blocks SARS-CoV papain-like protease in a yeast assay; S. cerevisiae expressing SARS-CoV PLpro, growth rescue; hit rate 0.19% among 330,000; Potency, µM (highest dose often 32.9 µM), actives largely listed as activators; also: nearly all actives have a fitted effect of over 55% in size
Each line names hits and unclear results; the compound was inactive in the other large screens. Unless noted, calls follow the shape of the full dose curve.

COc1cccc(-n2c(=O)c3sccc3n(CC(=O)NC3CCCCC3)c2=O)c1	none
O=C(NC(=S)Nc1cc(-c2nc3ccccc3[nH]2)ccc1Cl)c1ccc2c(c1)OCO2	Pf growth 48h 4.7µM, Pf growth 96h inconclusive, Cycloheximide cs 70, Shiga toxin inh 78
Cc1cccc(NC(=O)c2c(C)nn(-c3ccccc3)c2Cl)c1	Cycloheximide cs 46.8, Shiga toxin inh 113.3
O=C(Nc1ccncc1)c1ccc(C(=O)Nc2ccncc2)cc1	none (no result: NS1 inh)
CCCCCC1CC(CC(C)C(=O)Nc2nncs2)C(=O)O1 (stereo unspecified)	Pf growth 48h inconclusive, Pf growth 96h inconclusive
COC(=O)c1c(-c2ccc(OC)c(OC)c2)csc1N	Pf growth 48h inconclusive, NS1 inh inconclusive
COc1ccccc1-c1csc(N2CCC(C(N)=O)CC2)n1	Pf growth 48h 12µM, Pf growth 96h inconclusive (no result: NS1 inh, Cycloheximide cs, Shiga toxin inh, SARS PLP yeast)
CC(C)(C)[C@H]1C=C(C(=O)N2CCN(Cc3ccccc3)CC2)O[C@@H](OCCCCO)C1	Pf growth 48h inconclusive, Pf growth 96h inconclusive
CNCc1cc2ccc(C)cc2[nH]c1=O	none
FC(F)(F)c1cc(-c2ccccc2)nc(N2CCCCCC2)n1	none
Cc1ccc(SCC(=O)Nc2ccc(-c3nc4ccccc4[nH]3)cc2)cc1	Pf growth 48h 11.7µM
CCOc1cc(CNc2ccc(CNc3ncn[nH]3)cc2)ccc1OCc1ccccc1	Pf growth 48h inconclusive, Pf growth 96h 13µM
CCC(=NCCN1CCOCC1)c1c(O)n(-c2ccccc2C)c(=O)[nH]c1=O	none
CC(=O)c1ccc2c(c1)OCO2	none
CCOP(=O)(OCC)C(NC(=O)/C=C/c1ccc(OC)cc1)c1ccccc1 (stereo unspecified)	none (no result: NS1 inh)
CCOC(CCNC(=O)c1cn(C)c(=O)c2c1c1ccccc1n2C)OCC	none
CC(=O)Nc1ccc2c(CN3C(=O)NC(C)(c4ccc(C)cc4)C3=O)cc(=O)oc2c1 (stereo unspecified)	Pf growth 48h inconclusive, Pf growth 96h inconclusive (no result: NS1 inh)
CCOC(=O)/C(C#N)=C/c1cc(C)n(-c2ccc(Br)cc2)c1C	none (no result: Pf growth 48h)
COc1cccc2cc(C(=O)NCCc3ccccc3)oc12	Pf growth 48h 8.3µM
CN(C(=O)COC(=O)c1ccc2[nH]c3c(c2c1)CCCC3)C1CCS(=O)(=O)C1 (stereo unspecified)	none (no result: NS1 inh)
Nc1nc(CCOc2ccc(F)cc2)cs1	Cycloheximide cs 33.4, Shiga toxin inh 153.8 (no result: NS1 inh)
CCCCN(C(=O)CC1OC(=O)c2ccccc21)c1c(N)n(CCCC)c(=O)[nH]c1=O (stereo unspecified)	Pf growth 48h inconclusive (no result: NS1 inh, Cycloheximide cs, Shiga toxin inh)
CCc1ccc(NC(=O)C2CCCN(S(=O)(=O)c3cccs3)C2)cc1 (stereo unspecified)	Pf growth 48h inconclusive, Pf growth 96h inconclusive, Cycloheximide cs 21.4
S=C(NCc1ccccc1)NC1CCSc2ccccc21 (stereo unspecified)	Pf growth 96h inconclusive
O=C(NCc1ccc2c(c1)OCO2)c1ccc(CS(=O)Cc2ccc(Cl)cc2)o1 (stereo unspecified)	Pf growth 96h inconclusive
CC(/C=N/NC(=O)c1nnn(-c2nonc2N)c1C(C)C)=C\c1ccco1	Cycloheximide cs 40
O=C(CN1CCN(C(=O)c2ccccc2)CC1)Nc1cc(S(=O)(=O)N2CCCC2)ccc1Cl	Pf growth 48h 10µM, Pf growth 96h inconclusive (no result: NS1 inh, Cycloheximide cs, Shiga toxin inh)
CC1CCCCN1CCCNC(=O)c1ccc2nc(N3CCCCC3)sc2c1 (stereo unspecified)	Pf growth 96h inconclusive
COc1ccc(CP(=O)(c2ccccc2)c2ccccc2)cc1	Pf growth 48h inconclusive, Pf growth 96h inconclusive
Cc1ccc(F)c(CNC(=O)C2CCC(=O)N(CCCN3CCCC3=O)C2)c1F (stereo unspecified)	none
Cc1ccc(S(=O)(=O)N(C)CC(=O)O/N=C(\N)c2ccccn2)cc1	Pf growth 96h inconclusive
NS(=O)(=O)c1ccc(NC(=O)COc2ccc(S(=O)(=O)N3CCCC3)cc2)cc1	none
Clc1ccc2oc(-c3ccccc3)nc2c1	Cycloheximide cs 46, Shiga toxin inh 107
CC(C)CNC(=O)COC(=O)c1cc(S(=O)(=O)N2CCCCC2)ccc1N1CCOCC1	Pf growth 48h inconclusive, Pf growth 96h inconclusive
COc1ccc(Cn2c(CCC(=O)Nc3ccc(CC#N)cc3)nc3cccnc32)cc1	Pf growth 48h inconclusive, Pf growth 96h 3.7µM
O=C1C=C(Nc2ccccc2)C(=O)c2ccccc21	Pf growth 48h inconclusive, Pf growth 96h 2.33µM, Cycloheximide cs 48.2, Shiga toxin inh 80.8
CC(C)(C)c1ccc(N2C(=O)CSC2c2cccnc2)cc1 (stereo unspecified)	Pf growth 48h 1.17µM, Pf growth 96h inconclusive
O=C(c1ccc(Cl)cc1)c1coc2ccc(O)cc12	Cycloheximide cs 43, Shiga toxin inh 73
CC(C)(CNS(C)(=O)=O)SCc1ccc(Cl)cc1	none (no result: NS1 inh)
CCCn1cnc2scc(-c3ccc(OC)cc3)c2c1=O	none (no result: Shiga toxin inh)
COc1ccc(/C=N/NC(=O)c2ccoc2C)cc1COc1ccc(Cl)cc1	Pf growth 48h inconclusive, Pf growth 96h inconclusive, Cycloheximide cs 33, Shiga toxin inh 91 (no result: SARS PLP yeast)
CCC1CCCCN1C(=O)Nc1cc(Cl)ccc1OC (stereo unspecified)	Pf growth 96h inconclusive (no result: NS1 inh)
COCCOc1ccc(C(F)(F)F)cc1NC(=O)COC(=O)c1cc([N+](=O)[O-])ccc1N1CCOCC1	Pf growth 48h inconclusive, Pf growth 96h 9.3µM
COn1c(-c2ccc(Cl)cc2)nc2ccc(Cl)cc21	Cycloheximide cs 27, Shiga toxin inh 69
CCC(=O)NC(c1cccs1)c1cc(Cl)c2ccccc2c1O (stereo unspecified)	Pf growth 96h inconclusive (no result: NS1 inh, Cycloheximide cs, Shiga toxin inh)
O=C(Nc1ccc(Br)cc1F)c1ccncc1	Cycloheximide cs 25, Shiga toxin inh 56 (no result: Pf growth 96h)
O=C(Cc1cccs1)N1CCN(S(=O)(=O)c2ccc(Cl)c(C(F)(F)F)c2)CC1	Pf growth 48h inconclusive, Pf growth 96h inconclusive (no result: NS1 inh, Cycloheximide cs, Shiga toxin inh)
O=C(C1CCN(S(=O)(=O)N2CCCCC2)CC1)N1CCCCC1	none
CCOc1cccc(-c2c(C(=O)N/N=C/c3ccc(Br)cc3)nnn2-c2nonc2N)c1	Pf growth 48h inconclusive, Pf growth 96h 2.62µM
O=c1c2ccccc2nc(Cc2ccccc2)n1-c1ccccc1	Pf growth 96h inconclusive, Cycloheximide cs 19.2
CCOC(CNC(=O)c1ccc2nc(N3CCC(C)CC3)sc2c1)OCC	Pf growth 48h inconclusive, Pf growth 96h 9.3µM, Cycloheximide cs 25
CCC(C)Sc1ccc([C@H]2N[C@@](Cc3ccccc3)(C(=O)OC)[C@H]3C(=O)N(CC)C(=O)[C@@H]23)cc1OC (stereo partly specified)	Pf growth 48h 3.3µM, Pf growth 96h inconclusive (no result: NS1 inh, Cycloheximide cs, Shiga toxin inh)

Bioassay records from PubChem BioAssay.
